Out of some 3,300 compounds screened, about 55 (2%) were called active. This is one part of a sample in which actives are shown more often than they occur.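 How the source made its calls: active means growth inhibition above 90%, meaning viable cell count by imaging cut by more than 90% versus vehicle controls; inactive means growth inhibition below 90%.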
Test: HT29 colon tumor cell growth inhibition, primary screen, imaging, high content imaging, 48 h, CellTiter-Glo (AID 771);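 on condensed nuclei: condensed means Hoechst nuclear area under control median minus 1.5 SD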
Conditions: HCS imaging cell count, at 10 µM, stronger effect = higher value; for condensed nuclei: measured here: percent cells with condensed nuclei
[1] = measured here: ATP CellTiter-Glo viability inhibition

COC(=O)Nc1nc2ccc(C(=O)c3ccccc3)cc2[nH]1
growth inhibition: 86.4% (inactive)
condensed nuclei: 34.6%

CN(C)CC(O)COc1ccc(-c2ccc(C#N)cc2)cc1 (stereo not given)
growth inhibition: 71.1% (inactive)
growth inhibition [1]: 51.9%
condensed nuclei: 5.66%

CCCn1nnc(NC(=O)c2cc(Br)cc(Br)c2OC)n1
growth inhibition: -8.21% (inactive)
growth inhibition [1]: -15.1%
condensed nuclei: 7.92%

CCc1[nH]nc2c1C(c1ccc(Br)s1)C(C#N)=C(N)O2 (stereo not given)
growth inhibition: 61% (inactive)
growth inhibition [1]: 16.8%
condensed nuclei: 4.86%

c1cncc(-c2nnc3sc(-c4ccco4)nn23)c1
growth inhibition: 28% (inactive)
growth inhibition [1]: 26.6%
condensed nuclei: 21.4%

C=CC(O)Cc1c(C)n[nH]c1C (stereo not given)
growth inhibition: -31.7% (inactive)
growth inhibition [1]: 7.27%
condensed nuclei: 2.84%

Cc1cccc(-n2ncc3c(NCCN4CCOCC4)ncnc32)c1
growth inhibition: 15.5% (inactive)
growth inhibition [1]: 9.31%
condensed nuclei: 3.92%

CCCCOc1cccc(-c2nnc(N)s2)c1
growth inhibition: 2.4% (inactive)
growth inhibition [1]: -0.17%
condensed nuclei: 3.96%

COc1cccc(N2CCN(c3ncnc4c3[nH]c3ccc(F)cc34)CC2C)c1 (stereo not given)
growth inhibition: 91.7% (active)
growth inhibition [1]: 89.4%
condensed nuclei: 4.17%

Cc1cc(=O)oc(C)c1C(=O)Nc1ccc2nsnc2c1
growth inhibition: 31.3% (inactive)
growth inhibition [1]: -17.1%
condensed nuclei: 3.08%

Cc1cc(=O)oc(C)c1C(=O)N[C@@H]1CCCCNC1=O
growth inhibition: -26.2% (inactive)
growth inhibition [1]: -3.89%
condensed nuclei: 2.68%

Clc1ccc2[nH]c3c(NCCN4CCOCC4)ncnc3c2c1
growth inhibition: 90.1% (active)
growth inhibition [1]: 74.8%
condensed nuclei: 8.91%

CSc1ccc2c(c1)N(CCC1CCCCN1C)c1ccccc1S2 (stereo not given)
growth inhibition: 8.58% (inactive)
condensed nuclei: 2.87%

CCCOc1ccc(/C(O)=C2/C(=O)C(=O)N(CCN3CCOCC3)C2c2ccccc2)cc1 (stereo not given)
growth inhibition: 6.6% (inactive)
growth inhibition [1]: -7.42%
condensed nuclei: 3.56%

CCn1cc(C(=O)NCCc2ccccc2)c(=O)c2cc(F)c(N3CCN(C)CC3)cc21
growth inhibition: 97% (active)
growth inhibition [1]: 89.7%
condensed nuclei: 14.8%

CCOC(=O)c1[nH]c2cc(OC)c(OC)cc2c1NC(=O)C(C)N1CCN(Cc2ccccc2)CC1 (stereo not given)
growth inhibition: 3.83% (inactive)
growth inhibition [1]: -7.15%
condensed nuclei: 3.08%

COc1ccc(/C(O)=C2\C(=O)C(=O)N(c3cc(C)on3)C2c2cccc(OC)c2OC)cc1C (stereo not given)
growth inhibition: 37.5% (inactive)
growth inhibition [1]: -6.66%
condensed nuclei: 2.33%

CC(C)CNC(=O)c1c(N)n(/N=C/c2ccccn2)c2nc3ccccc3nc12
growth inhibition: -40% (inactive)
growth inhibition [1]: -5.64%
condensed nuclei: 2.54%

CCOC(=O)C1=C(c2ccccc2)NC(SCC(=O)Nc2ccccc2C)=C(C#N)C1c1ccco1 (stereo not given)
growth inhibition: 91% (active)
growth inhibition [1]: 75.3%
condensed nuclei: 11%

OCCN1CCN(CCCN2c3ccccc3Sc3ccc(Cl)cc32)CC1
growth inhibition: 84.9% (inactive)
condensed nuclei: 46.7%

CCN(CC)C(=O)c1ccc(O)c(OC)c1
growth inhibition: -10.4% (inactive)
condensed nuclei: 2.13%

CC(=N\O)/C(CN(C)C)=N/O
growth inhibition: 19.1% (inactive)
growth inhibition [1]: 5.48%
condensed nuclei: 2.85%

Cc1cc(C)nc(NC2=NCC(=O)N2c2cccc(Cl)c2)n1
growth inhibition: 27.2% (inactive)
growth inhibition [1]: -9.73%
condensed nuclei: 3.28%

CCn1cc(C(=O)NCCCN(C)C)c(=O)c2cc(F)c(N3CCN(C)CC3)cc21
growth inhibition: 23.8% (inactive)
growth inhibition [1]: -23.1%
condensed nuclei: 4.97%

C[C@]12CC[C@@H]3c4ccc(OC(=O)c5ccccc5)cc4CC[C@H]3[C@@H]1CC[C@@H]2O
growth inhibition: 90.5% (active)
condensed nuclei: 22.1%

COc1ccc(OC)c(C(O)c2coc3ccc(O)c(CN4CCOCC4)c23)c1 (stereo not given)
growth inhibition: -2.41% (inactive)
growth inhibition [1]: -6.82%
condensed nuclei: 4.2%

CCOC(=O)C1=C(C)N=C2SC(C)C(=O)N2C1c1ccc(OC(C)=O)c(OC)c1 (stereo not given)
growth inhibition: 42.7% (inactive)
growth inhibition [1]: 12.7%
condensed nuclei: 1.51%

CCc1ccc(NC(=O)CSC2=C(C#N)C(c3ccco3)C3=C(CCCC3=O)N2)cc1 (stereo not given)
growth inhibition: 86.5% (inactive)
growth inhibition [1]: 58.1%
condensed nuclei: 11.8%

C=CCn1c(-c2ccccc2)n[nH]c1=S
growth inhibition: -21.6% (inactive)
growth inhibition [1]: -24.2%
condensed nuclei: 2.91%

CCCCOc1ccccc1C(=O)NCCCC(=O)O
growth inhibition: 45.1% (inactive)
growth inhibition [1]: 27.4%
condensed nuclei: 2.4%

Cc1ccc(NC(=O)c2cc(N3CCOCC3)nc3ccccc23)cc1
growth inhibition: 52% (inactive)
growth inhibition [1]: 31.6%
condensed nuclei: 7.65%

C[C@]12CC[C@@H]3c4ccc(O)cc4CC[C@H]3[C@@H]1CC[C@@H]2OC(=O)CCC(=O)O
growth inhibition: -33.9% (inactive)
condensed nuclei: 0.84%

COc1ccccc1Nc1ncnc2c1cnn2-c1cccc(C)c1
growth inhibition: 30.4% (inactive)
growth inhibition [1]: -0.29%
condensed nuclei: 2.98%

COc1ccc(C(C)=O)cc1CSCCC(=O)O
growth inhibition: -39.8% (inactive)
growth inhibition [1]: -10.3%
condensed nuclei: 1.66%

CCCOc1ccc2nc(NC(=O)OC)[nH]c2c1
growth inhibition: 78.7% (inactive)
condensed nuclei: 35.7%

CCOc1ccc(C2/C(=C(/O)c3ccc(F)cc3)C(=O)C(=O)N2CCCN(C)C)cc1 (stereo not given)
growth inhibition: 28.1% (inactive)
growth inhibition [1]: -5.46%
condensed nuclei: 5.22%

COc1cccc(C(=O)NCC(=O)n2nc(C)cc2C)c1
growth inhibition: -2.19% (inactive)
growth inhibition [1]: -15.9%
condensed nuclei: 2.14%

CN(C)CCCN1c2ccccc2CCc2ccccc21
growth inhibition: -27.8% (inactive)
condensed nuclei: 2.51%

CNCCCC1c2ccccc2C=Cc2ccccc21
growth inhibition: 98% (active)
condensed nuclei: 25%

N=c1c2c(-c3ccccc3)c(-c3ccccc3)n(Cc3ccccc3)c2ncn1CCCn1ccnc1
growth inhibition: 99.7% (active)
growth inhibition [1]: 97.2%
condensed nuclei: 41.1%

OCCN1CCN(CCCN2c3ccccc3Sc3ccc(C(F)(F)F)cc32)CC1
growth inhibition: 99.7% (active)
condensed nuclei: 57%

Cc1ccc(-c2nn(C)c(=O)c3ccccc23)cc1CNC(=O)CSc1nc2ccccc2o1
growth inhibition: -7.38% (inactive)
growth inhibition [1]: -4.16%
condensed nuclei: 1%

N#CC12CCCCC1CC1CCCCC1(C#N)N2Cc1cccnc1 (stereo not given)
growth inhibition: 20.9% (inactive)
growth inhibition [1]: -2.93%
condensed nuclei: 2.55%

CCOC(=O)c1c(-c2cccs2)csc1NC(=O)CCCC(=O)O
growth inhibition: 5.6% (inactive)
growth inhibition [1]: 4.31%
condensed nuclei: 1.96%

CNCCC(Oc1ccc(C(F)(F)F)cc1)c1ccccc1 (stereo not given)
growth inhibition: 98.6% (active)
condensed nuclei: 23.4%

CN(C)CC(O)COc1ccc(C(C)(C)c2ccc(OCC(O)CN(C)C)cc2)cc1 (stereo not given)
growth inhibition: 99.1% (active)
growth inhibition [1]: 95.7%
condensed nuclei: 29.1%

C=CCNc1nc(N2CCCCC2)c(C#N)c2c1CN(Cc1ccccc1)CC2
growth inhibition: 71.7% (inactive)
growth inhibition [1]: 37%
condensed nuclei: 2.73%
